# Values quoted from earlier work as cited in PubChem BioAssay AID977610.
# Hit rate of the full screen: of about 3,600 compounds, about 3,600 (100%) were called active. Cut-off not given; nearly all actives show Ki up to about 18000 µM. So high a share suggests a set chosen from earlier hits. The list shows a part of the results.
# Assay: PubChem AID 977610
# Conditions: PDB protein-ligand complexes, literature Ki
molecule,measurement,setting,value
C[C@@H](O[P+](O)(O)O)C(=O)O,Ki,"protein: PHOSPHO-2-DEHYDRO-3-DEOXYHEPTONATE ALDOLASE DAH7PS, PDB entry 4umb",99 µM (active)
C[C@H](O[P+](O)(O)O)C(=O)O,Ki,"protein: PHOSPHO-2-DEHYDRO-3-DEOXYHEPTONATE ALDOLASE DAH7PS, PDB entry 4umc",360 µM (active)
H-RLPTSII-OH,Ki,"protein: CFTR Associated Ligand (CAL) PDZ domain, PDB entry 4jof",68 µM (active)
H-NSRYPTSII-OH,Ki,"protein: CFTR Associated Ligand (CAL) PDZ domain, PDB entry 4jok",85.3 µM (active)
H-SRFPTSII-OH,Ki,"protein: CFTR Associated Ligand (CAL) domain, PDB entry 4joj",110 µM (active)
H-SRVPTSII-OH,Ki,"protein: CFTR Associated Ligand (CAL) PDZ domain, PDB entry 4jog",190 µM (active)
CC(C)(C)NC(=O)[C@@]1(c2c(C(=O)O)[nH]c3cc(Cl)ccc23)N2C(=O)[C@]21c1ccc(OCc2ccc(Cl)cc2)cc1,Ki,"protein: E3 ubiquitin-protein ligase Mdm2, PDB entry 4mdn",0.6 µM (active)
CC(C)(C)NC(=O)[C@@H]1C[C@@H]2CCCC[C@@H]2CN1C[C@@H](O)[C@H](C[C@@H]1C=CCCC1)NC(=O)[C@H](CC(N)=O)NC(=O)C1=CCc2ccccc2N1,Ki,"protein: Protease PRG48T/L89M, PDB entry 4qgi",125 µM (active)
Nc1nc2c(ncn2CC(COC[P+](O)(O)O)COC[P+](O)(O)O)c(=O)[nH]1,Ki,"protein: hypoxanthine-guanine phosphoribosyltransferase, PDB entry 4ijq",0.03 µM (active)
Nc1nc2c(ncn2[C@H]2CN(C(=O)C[P+](O)(O)O)C[C@H]2O)c(=O)[nH]1,Ki,"protein: Xanthine phosphoribosyltransferase, E. coli XGPRT, PDB entry 4jls",2.2 µM (active)
Nc1nc2c(ncn2[C@H]2CCN(C(=O)C[P+](O)(O)O)C2)c(=O)[nH]1,Ki,"protein: Xanthine phosphoribosyltransferase, E. coli XGPRT, PDB entry 4jit",0.23 µM (active)
O=C(O)CC1(CC(=O)N2CCN(C(c3ccccc3)c3ccccc3)CC2)CCCC1,Ki,"protein: Dehydrosqualene synthase, PDB entry 3tfn",0.27 µM (active)
CO[C@H]1CC[C@H](OC)[C@@H](NC(=O)CN2CCN(Cc3ccc4c(c3)OCO4)CC2)C1,Ki,"protein: E. coli beta-Glucuronidase, PDB entry 4jhz",0.957 µM (active)
NCCCC[C@H](NC(=O)Cc1ccc(Cl)c(Cl)c1)C(=O)N[C@@H](CCCCN)C(=O)NCC1CCC(NC(N)N)CC1 (some centres not stated),Ki,"protein: SERINE PROTEASE SUBUNIT NS2B, SERINE PROTEASE NS3, PDB entry 2yol",0.13 µM (active)
Cn1nc(N)c2c[n+]([C@@H]3O[C@H](CO[P+](O)(O)O)[C@@H](O)[C@H]3O)c3nc[nH]c1c23,Ki,"protein: Deoxyribonucleoside 5'-monophosphate N-glycosidase (D69N mutation), PDB entry 4fyh",14 µM (active)
N#Cc1cccc(Cn2cc(NC(=O)c3n[nH]c4ccccc34)cn2)c1,Ki,"protein: Tyrosine-protein kinase ITK, PDB entry 4pp9",0.043 µM (active)
CCc1[nH]c2nc(Oc3cncnc3)nc(N3C[C@@H]4C(N)[C@@H]4C3)c2c1Cl (some centres not stated),Ki,"protein: DNA gyrase subunit B, PDB entry 4gee",0.001 µM (active)
COc1ccc(OCCN2C[C@H]([C@@H](O)CO)[C@H]3CCC[C@@H](C2=O)N3S(=O)(=O)c2cc(Cl)cc(Cl)c2)cc1OC,Ki,"protein: Peptidyl-prolyl cis-trans isomerase FKBP51, PDB entry 4w9o",0.017 µM (active)
COc1ccc(OCCN2C[C@H]([C@H](O)CO)[C@H]3CCC[C@@H](C2=O)N3S(=O)(=O)c2cc(Cl)cc(Cl)c2)cc1OC,Ki,"protein: Peptidyl-prolyl cis-trans isomerase FKBP51, PDB entry 4w9p",0.016 µM (active)
O=C(O)c1cc2[nH]c3ccccc3c2cc1Cl,Ki,"protein: E. coli sliding clamp, DNA polymerase III subunit beta, PDB entry 4n99",216 µM (active)
Cc1ccc(CSc2nc3c(c(=O)[nH]2)CCC3)cc1,Ki,"protein: Matrix metalloproteinase-13, PDB entry 4l19",0.8 µM (active)
O=c1ccn([C@@H]2O[C@H](CO)[C@@H](O[P+](O)(O)O)[C@H]2O)c(=O)[nH]1,Ki,"protein: bovine seminal ribonuclease, PDB entry 1n3z",63.2 µM (active)
Cc1cc(=O)[nH]c(=O)n1[C@@H]1O[C@H](CO[P+](O)(O)O)[C@@H](O)[C@H]1O,Ki,"protein: Orotidine 5'-phosphate decarboxylase, PDB entry 3wjw",134 µM (active)
O=c1ccn([C@@H]2O[C@H](CO)[C@@H](O)[C@H](O)[C@H]2O)c(=O)[nH]1,Ki,"protein: Glycogen phosphorylase, muscle form, PDB entry 3t3d",12.4 µM (active)
N#C[C@H]1CC(=O)NC(=O)N1[C@@H]1O[C@H](CO[P+](O)(O)O)[C@@H](O)[C@H]1O,Ki,"protein: Mt orotidine 5'-monophosphate decarboxylase (OMPDC) K72A mutant, PDB entry 2zz2",29 µM (active)
O=c1ccn([C@@H]2O[C@H](CO[P+](O)(O)O)[C@@H](O)[C@H]2O)c(=O)[nH]1,Ki,"protein: D312N mutant of human orotidyl-5'-monophosphate decarboxylase, PDB entry 3ex6",220 µM (active)
same,Ki,"protein: Mt orotidine 5'-monophosphate decarboxylase (OMPDC), PDB entry 3g1d",330 µM (active)
same,Ki,"protein: orotidine 5'-monophosphate decarboxylase from P.falciparum, PDB entry 2za3",210 µM (active)
O=c1cnn([C@@H]2O[C@H](CO[P+](O)(O)O)[C@@H](O)[C@H]2O)c(=O)[nH]1,Ki,"protein: Methanothermobacter thermautotrophicus ODCase mutant K42A, PDB entry 1km3",12.4 µM (active)
same,Ki,"protein: orotidine 5'-monophosphate decarboxylase from Saccharomyces cerevisiae (D91N), PDB entry 3gdt",0.064 µM (active)
CC(C)(C)OC(=O)N[C@H](C(=O)NO)c1ccc(-n2cccn2)cc1,Ki,"protein: M1 family aminopeptidase A-M1, PDB entry 4r5t",0.8 µM (active)
same,Ki,"protein: M17 leucyl aminopeptidase A-M17, PDB entry 4r6t",0.03 µM (active)
